Reference: PubChem BioAssay AID1159580 (chemical genetic matrix, 2015)
“And” between values parts separate entries of the source, which are not always exact repeats. Equal entries are not always repeated. Out of some 5,500 compounds screened, about 2,000 (36%) were called active. Not shown: some 18% with an inconclusive outcome. Rule as the data show it: active = normalized growth mostly below about 0.91 (no sharp cut-off); inconclusive = no clear call, values can overlap the other calls; inactive = mostly above about 0.92. The list shows a part of the results.

Assay: chemical genetic growth profiling, strain panel (AID 1159580);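 also: tested at 20 µM; growth read once vehicle control cultures reached saturation at 30 °C; 1 = growth at the plate median or of vehicle wells; lower values mean less growth of the strain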
Details: S. cerevisiae deletion strains, growth OD

Measured: normalized growth

O=C1NCC2(CCN(CCc3ccccc3)CC2)O1
inactive: locus YAL013W, strain DEP1, hits give low values 1.02 | locus YAL021C, strain ccr4, hits give low values 0.973 | locus YAL026C, strain drs2, hits give low values 0.99 | locus YAL030W, strain snc1, hits give low values 1 | locus YAL040C, strain CLN3, hits give low values 1 | locus YBL061C, strain skt5, hits give low values 0.983 | locus YBR009C, strain hhf1, hits give low values 0.992 | locus YBR021W, strain FUR4, hits give low values 1.01 | locus YBR023C, strain chs3, hits give low values 0.993 | locus YBR171W, strain sec66, hits give low values 0.99 | locus YBR229C, strain ROT2, hits give low values 1.01 | locus YBR231C, strain swc5, hits give low values 0.985 | locus YBR279W, strain paf1, hits give low values 1.01 | locus YCL011C, strain gbp2, hits give low values 1.01 | locus YCL016C, strain dcc1, hits give low values 1.02 | locus YCL029C, strain bik1, hits give low values 1 | locus YCL061C, strain MRC1 (second series), hits give low values 1.01 | locus YCL069W, strain vba3, hits give low values 0.982 | locus YCR088W, strain abp1, hits give low values 1.01 | locus YDL005C, strain med2, hits give low values 0.987 | locus YDL035C, strain GPR1, hits give low values 1.01 | locus YDL040C, strain nat1, hits give low values 0.996 | locus YDL074C, strain BRE1, hits give low values 1.02 | locus YDL101C, strain DUN1, hits give low values 1.02 | locus YDL134C, strain PPH21, hits give low values 1 | locus YDL185W, strain tfp1, hits give low values 1.01 | locus YDL192W, strain arf1, hits give low values 1.01 | locus YDR001C, strain nth1, hits give low values 0.99 | locus YDR069C, strain doa4, hits give low values 0.983 | locus YDR101C, strain arx1, hits give low values 0.994 | locus YDR137W, strain rgp1, hits give low values 0.989 | locus YDR150W, strain NUM1, hits give low values 1 | locus YDR159W, strain sac3, hits give low values 0.989 | locus YDR162C, strain NBP2, hits give low values 1.01 | locus YDR195W, strain ref2 0.973 | locus YDR297W, strain sur2, hits give low values 1 | locus YDR318W, strain mcm21, hits give low values 1.01 | locus YDR334W, strain swr1, hits give low values 0.983 | locus YDR335W, strain msn5, hits give low values 0.971 | locus YDR363W, strain ESC2, hits give low values 1 | locus YDR388W, hits give low values 1 | locus YDR392W, strain spt3, hits give low values 1.02 | locus YDR502C, strain sam2, hits give low values 0.995 | locus YEL003W, strain gim4, hits give low values 0.99 | locus YEL037C, strain rad23, hits give low values 0.982 | locus YEL061C, strain CIN8 (second series), hits give low values 0.978 | locus YEL061C, strain CIN8, hits give low values 1 | locus YER002W, strain NOP16, hits give low values 1.01 | locus YER015W, strain faa2, hits give low values 1 | locus YER016W, strain bim1, hits give low values 1.01 | locus YER110C, hits give low values 1 | locus YER111C, strain swi4, hits give low values 0.992 | locus YER155C, strain BEM2 (second series), hits give low values 0.996 | locus YER155C, strain BEM2, hits give low values 1 | locus YER167W, strain BCK2, hits give low values 1 | locus YFR010W, strain ubp6, hits give low values 0.965 | locus YGL078C, strain dbp3, hits give low values 0.994 | locus YGL086W, strain mad1, hits give low values 0.993 | locus YGL167C, strain pmr1, hits give low values 0.982 | locus YGL173C, strain kem1, hits give low values 0.979 | locus YGL227W, strain vid30, hits give low values 1 | locus YGL240W, strain doc1, hits give low values 0.969 | locus YGL248W, strain PDE1, hits give low values 1.01 | locus YGL253W, strain hxk2, hits give low values 0.982 | locus YGR078C, strain PAC10, hits give low values 1.01 and 1.02 | locus YGR135W, strain pre9, hits give low values 0.999 | locus YGR229C, strain SMI1, hits give low values 1 | locus YGR252W, strain gcn5, hits give low values 0.944 | locus YHR013C, strain ard1, hits give low values 0.974 | locus YHR027C, strain rpn1, hits give low values 1 | locus YHR030C, strain SLT2, hits give low values 1.01 and 0.988 | locus YHR079C, strain IRE1 (second series), hits give low values 1.01 | locus YHR079C, strain IRE1, hits give low values 0.979 | locus YHR094C, strain hxt1, hits give low values 1 | locus YHR129C, strain ARP1, hits give low values 1.02 | locus YHR142W, strain chs7, hits give low values 0.966 | locus YHR200W, strain rpn10, hits give low values 0.994 | locus YIL066C, strain RNR3, hits give low values 1.01 | locus YIL073C, strain SPO22, hits give low values 1.01 | locus YIL125W, strain kgd1, hits give low values 0.998 | locus YIR030C, strain dcg1, hits give low values 0.994 | locus YJL092W, strain hpr5, hits give low values 0.997 | locus YJL095W, strain BCK1 (second series), hits give low values 0.993 | locus YJL095W, strain BCK1, hits give low values 1.04 and 0.982 | locus YJL115W, strain asf1, hits give low values 0.976 | locus YJL129C, strain trk1, hits give low values 0.967 | locus YJL134W, strain LCB3, hits give low values 1.01 | locus YJL154C, strain vps35, hits give low values 1 | locus YJL164C, strain tpk1, hits give low values 1.01 | locus YJL166W, strain qcr8, hits give low values 0.997 | locus YJL168C, strain set2, hits give low values 1.01 | locus YJL187C, strain SWE1 (second series), hits give low values 1.02 | locus YJR043C, strain POL32, hits give low values 1.02 | locus YJR066W, strain TOR1, hits give low values 0.913 | locus YJR075W, strain HOC1, hits give low values 1 and 0.995
